The supplement of paper PMC10849652
The full data set covers some 8,800 targets. This sample favours those with a hit. About 0.5% of all pairs of compound and target were hits. Values without a mark were called inactive.

Tests used:
Test in all cases: log2 fold change, soluble protein after heating vs DMSO (PISA); higher = thermal stabilisation; K562 lysate, 10 uM; active = over 0.2 and 3.5 SD of the protein, either way, in both replicates (recomputed)
erlotinib = compound: C#Cc1cccc(Nc2ncnc3cc(OCCOC)c(OCCOC)cc23)c1 [erlotinib]
Summary of the method: (§1)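 K562 pellets were dounce-homogenised in PBS pH 7.4 containing 1 mM MgCl2, and the crude extract, at 1 mg/mL protein, was exposed to 10 μM compound for 30 min. Aliquots were heated for 3 min across 48°C-58°C, pooled, brought to 0.5% NP-40 at 4°C and spun at 21,000xg for 90 min, with the supernatant taken as soluble protein. TMTpro 16plex LC-MS/MS with equalised channel sums quantified that protein. Values are log-two fold changes in thermal stability relative to solvent controls, taken from duplicates.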

[1] = compound: C/C(=N\NC(=O)C1=CC(=CC=C1)S(=O)(=O)N2CCOCC2)/C3=C(C=CC(=C3)Cl)O
Summary of the method: as §1

[2] = compound: C1=CC(=CC=C1C2=NC3=C(N2)C=C(C=C3)C(=O)N)OC4=CC=C(C=C4)Cl
Summary of the method: as §1

[3] = compound: C1=CC2=C(C=CC(=C2)/C=C\3/C(=O)NC(=NCC4=CC=CS4)S3)N=C1
Summary of the method: as §1

[4] = compound: C1=CC2=NC=CN=C2C=C1/C=C/3\C(=O)NC(=O)S3
Summary of the method: as §1

[5] = compound: C1=CC=C(C=C1)C2=NC(=C(N2)C3=CC=NC=C3)C4=CC(=C(C=C4)Cl)O
Summary of the method: as §1

[6] = compound: C1=CC=C2C(=C1)C3=NNC4=CC=CC(=C43)C2=O
Summary of the method: as §1

[7] = compound: C1CCN(C1)C(=O)NC2=CC=CC(=C2)NC3=NC=C(C(=N3)NCCC4=CN=CN4)Br
Summary of the method: as §1

[8] = compound: C1CN(CCC1(CC2=CC=C(C=C2)Cl)N)C3=NC=NC4=C3C=CN4
Summary of the method: as §1

IRAK-1-4 Inhibitor I = compound: C1COCCN1CCN2C3=CC=CC=C3N=C2NC(=O)C4=CC(=CC=C4)[N+](=O)[O-] [IRAK-1-4 Inhibitor I]
Summary of the method: as §1

UniProt O60716, sequence (O60716 whole entry, looked up): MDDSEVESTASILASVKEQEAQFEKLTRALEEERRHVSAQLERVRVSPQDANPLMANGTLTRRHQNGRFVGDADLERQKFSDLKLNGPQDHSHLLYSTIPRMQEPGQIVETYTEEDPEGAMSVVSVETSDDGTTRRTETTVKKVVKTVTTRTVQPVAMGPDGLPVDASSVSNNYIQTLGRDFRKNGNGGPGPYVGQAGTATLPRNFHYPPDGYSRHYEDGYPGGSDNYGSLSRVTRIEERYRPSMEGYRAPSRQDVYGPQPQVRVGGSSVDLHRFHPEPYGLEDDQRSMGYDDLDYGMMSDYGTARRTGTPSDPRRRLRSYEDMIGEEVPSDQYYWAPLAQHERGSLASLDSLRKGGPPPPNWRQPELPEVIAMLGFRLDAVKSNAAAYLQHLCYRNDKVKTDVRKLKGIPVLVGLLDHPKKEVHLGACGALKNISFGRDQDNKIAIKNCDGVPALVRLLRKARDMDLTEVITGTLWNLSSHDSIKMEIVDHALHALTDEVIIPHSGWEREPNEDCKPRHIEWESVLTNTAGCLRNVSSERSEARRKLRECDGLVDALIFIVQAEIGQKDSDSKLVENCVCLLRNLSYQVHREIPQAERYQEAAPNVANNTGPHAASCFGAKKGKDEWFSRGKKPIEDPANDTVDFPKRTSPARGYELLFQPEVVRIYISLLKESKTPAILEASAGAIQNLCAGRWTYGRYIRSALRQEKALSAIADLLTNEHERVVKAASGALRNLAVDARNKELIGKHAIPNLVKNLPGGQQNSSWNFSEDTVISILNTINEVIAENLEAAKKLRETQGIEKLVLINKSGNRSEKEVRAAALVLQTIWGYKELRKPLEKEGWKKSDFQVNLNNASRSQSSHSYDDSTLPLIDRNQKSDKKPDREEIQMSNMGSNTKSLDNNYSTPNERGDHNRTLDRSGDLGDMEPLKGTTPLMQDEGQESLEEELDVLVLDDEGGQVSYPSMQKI
UniProt Q9P003, sequence (Q9P003 whole entry, looked up): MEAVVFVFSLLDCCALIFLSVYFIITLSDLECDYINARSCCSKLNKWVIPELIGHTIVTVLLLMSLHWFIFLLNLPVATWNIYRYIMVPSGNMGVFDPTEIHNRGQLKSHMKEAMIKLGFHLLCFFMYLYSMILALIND
UniProt P68400, sequence (P68400 whole entry, looked up): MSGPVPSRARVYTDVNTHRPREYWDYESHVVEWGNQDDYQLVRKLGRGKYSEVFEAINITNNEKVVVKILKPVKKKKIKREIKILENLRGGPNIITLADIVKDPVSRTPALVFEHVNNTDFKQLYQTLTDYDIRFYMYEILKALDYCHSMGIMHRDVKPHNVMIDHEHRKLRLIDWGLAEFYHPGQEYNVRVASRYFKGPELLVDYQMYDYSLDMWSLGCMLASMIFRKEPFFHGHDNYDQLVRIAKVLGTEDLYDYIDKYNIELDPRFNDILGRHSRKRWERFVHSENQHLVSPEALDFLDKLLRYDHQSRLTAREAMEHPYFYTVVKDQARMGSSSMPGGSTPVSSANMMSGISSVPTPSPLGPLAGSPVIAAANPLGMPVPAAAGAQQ
UniProt Q9H2P9, sequence (Q9H2P9 whole entry, looked up): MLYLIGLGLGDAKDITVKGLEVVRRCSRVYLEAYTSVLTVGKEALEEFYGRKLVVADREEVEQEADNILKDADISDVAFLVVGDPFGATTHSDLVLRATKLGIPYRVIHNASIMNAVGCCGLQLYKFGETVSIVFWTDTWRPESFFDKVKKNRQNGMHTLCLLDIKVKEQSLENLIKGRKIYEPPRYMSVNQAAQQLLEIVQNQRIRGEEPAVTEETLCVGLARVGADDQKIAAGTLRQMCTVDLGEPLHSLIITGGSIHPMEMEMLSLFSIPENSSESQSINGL
UniProt O14757, sequence (O14757 whole entry, looked up): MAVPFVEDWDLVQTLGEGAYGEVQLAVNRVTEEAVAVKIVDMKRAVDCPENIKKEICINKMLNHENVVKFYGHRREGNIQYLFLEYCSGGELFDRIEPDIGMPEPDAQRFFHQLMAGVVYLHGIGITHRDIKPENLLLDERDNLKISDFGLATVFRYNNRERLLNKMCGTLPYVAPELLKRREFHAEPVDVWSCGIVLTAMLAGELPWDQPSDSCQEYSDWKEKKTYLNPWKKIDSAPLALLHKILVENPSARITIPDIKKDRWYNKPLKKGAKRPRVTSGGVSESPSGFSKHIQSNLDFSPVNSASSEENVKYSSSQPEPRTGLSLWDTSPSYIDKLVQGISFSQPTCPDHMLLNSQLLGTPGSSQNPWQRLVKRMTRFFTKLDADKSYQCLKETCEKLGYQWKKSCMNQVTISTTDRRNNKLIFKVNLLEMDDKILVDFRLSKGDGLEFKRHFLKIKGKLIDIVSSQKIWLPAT
UniProt Q6PJW8, sequence (Q6PJW8 whole entry, looked up): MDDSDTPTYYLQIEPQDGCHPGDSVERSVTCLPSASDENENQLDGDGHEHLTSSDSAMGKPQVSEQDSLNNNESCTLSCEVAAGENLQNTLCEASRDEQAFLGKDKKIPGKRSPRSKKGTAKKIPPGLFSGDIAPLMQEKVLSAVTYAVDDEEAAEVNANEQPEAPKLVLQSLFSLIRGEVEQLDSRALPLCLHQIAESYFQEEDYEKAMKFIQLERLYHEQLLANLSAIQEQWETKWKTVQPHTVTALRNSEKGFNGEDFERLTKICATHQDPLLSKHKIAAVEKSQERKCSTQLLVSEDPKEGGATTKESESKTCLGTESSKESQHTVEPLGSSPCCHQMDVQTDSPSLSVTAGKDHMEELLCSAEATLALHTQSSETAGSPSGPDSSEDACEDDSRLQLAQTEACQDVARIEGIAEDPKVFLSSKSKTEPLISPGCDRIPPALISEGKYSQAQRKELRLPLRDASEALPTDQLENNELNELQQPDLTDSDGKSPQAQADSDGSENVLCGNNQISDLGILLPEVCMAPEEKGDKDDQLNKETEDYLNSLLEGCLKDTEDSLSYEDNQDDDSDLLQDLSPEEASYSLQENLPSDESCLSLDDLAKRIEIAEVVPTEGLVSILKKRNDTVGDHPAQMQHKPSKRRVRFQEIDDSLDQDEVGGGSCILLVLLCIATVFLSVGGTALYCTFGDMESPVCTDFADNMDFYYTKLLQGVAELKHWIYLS
UniProt Q9NQI0, sequence (Q9NQI0 whole entry, looked up): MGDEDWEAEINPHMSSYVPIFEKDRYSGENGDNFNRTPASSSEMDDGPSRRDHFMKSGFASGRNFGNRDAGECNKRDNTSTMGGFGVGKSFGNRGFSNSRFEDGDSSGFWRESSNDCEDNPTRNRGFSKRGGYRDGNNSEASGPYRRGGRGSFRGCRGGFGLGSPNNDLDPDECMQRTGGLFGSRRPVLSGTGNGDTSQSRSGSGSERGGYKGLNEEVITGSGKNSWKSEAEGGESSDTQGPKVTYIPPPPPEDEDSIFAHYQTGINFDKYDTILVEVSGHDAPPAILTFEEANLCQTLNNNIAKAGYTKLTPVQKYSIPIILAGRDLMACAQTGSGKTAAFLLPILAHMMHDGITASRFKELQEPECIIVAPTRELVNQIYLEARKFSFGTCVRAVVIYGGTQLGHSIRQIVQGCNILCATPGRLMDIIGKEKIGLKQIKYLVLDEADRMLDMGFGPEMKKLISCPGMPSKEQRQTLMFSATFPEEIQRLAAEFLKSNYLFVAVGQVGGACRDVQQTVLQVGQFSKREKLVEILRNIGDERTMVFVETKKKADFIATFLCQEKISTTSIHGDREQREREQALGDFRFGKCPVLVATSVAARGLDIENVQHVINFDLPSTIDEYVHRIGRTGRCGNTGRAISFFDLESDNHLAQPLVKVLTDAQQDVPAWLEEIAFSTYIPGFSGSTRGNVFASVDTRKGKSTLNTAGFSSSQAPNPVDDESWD
UniProt Q96LJ7, sequence (Q96LJ7 whole entry, looked up): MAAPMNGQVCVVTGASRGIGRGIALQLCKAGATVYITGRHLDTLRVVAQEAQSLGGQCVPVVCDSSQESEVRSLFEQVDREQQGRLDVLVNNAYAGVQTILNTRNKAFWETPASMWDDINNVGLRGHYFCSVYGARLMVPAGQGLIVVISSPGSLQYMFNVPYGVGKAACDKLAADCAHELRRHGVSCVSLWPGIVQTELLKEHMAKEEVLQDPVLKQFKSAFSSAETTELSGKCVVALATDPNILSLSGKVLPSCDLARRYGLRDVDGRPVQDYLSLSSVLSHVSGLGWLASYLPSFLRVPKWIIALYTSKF
UniProt P49674, sequence (P49674 whole entry, looked up): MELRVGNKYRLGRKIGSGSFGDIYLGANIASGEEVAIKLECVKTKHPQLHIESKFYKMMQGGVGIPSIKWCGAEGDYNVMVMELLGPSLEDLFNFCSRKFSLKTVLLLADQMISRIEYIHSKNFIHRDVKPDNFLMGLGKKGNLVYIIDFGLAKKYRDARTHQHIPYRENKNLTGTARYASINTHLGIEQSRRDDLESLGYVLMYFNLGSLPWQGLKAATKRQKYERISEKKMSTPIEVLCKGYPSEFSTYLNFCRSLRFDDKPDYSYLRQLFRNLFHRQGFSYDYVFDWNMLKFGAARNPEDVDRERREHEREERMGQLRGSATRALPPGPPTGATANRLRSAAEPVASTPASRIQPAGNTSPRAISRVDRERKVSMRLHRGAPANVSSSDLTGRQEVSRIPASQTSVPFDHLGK
UniProt Q99828, sequence (Q99828 whole entry, looked up): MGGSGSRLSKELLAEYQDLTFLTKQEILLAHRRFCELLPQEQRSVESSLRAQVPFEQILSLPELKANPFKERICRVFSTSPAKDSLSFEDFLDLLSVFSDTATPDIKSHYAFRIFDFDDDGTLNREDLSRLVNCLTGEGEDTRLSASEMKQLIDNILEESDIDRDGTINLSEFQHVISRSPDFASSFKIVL
UniProt Q92564, sequence (Q92564 whole entry, looked up): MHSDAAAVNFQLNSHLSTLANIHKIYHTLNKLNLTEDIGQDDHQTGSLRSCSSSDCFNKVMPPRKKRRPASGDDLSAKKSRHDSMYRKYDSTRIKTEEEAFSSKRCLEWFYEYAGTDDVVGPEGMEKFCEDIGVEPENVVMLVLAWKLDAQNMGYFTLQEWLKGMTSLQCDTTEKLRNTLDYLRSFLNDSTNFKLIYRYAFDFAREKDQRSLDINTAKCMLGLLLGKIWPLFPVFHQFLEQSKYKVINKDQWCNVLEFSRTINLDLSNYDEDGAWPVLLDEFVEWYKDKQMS

| Target | log2 fold change (erlotinib) | log2 fold change [1] | log2 fold change [2] | log2 fold change [3] | log2 fold change [4] | log2 fold change [5] | log2 fold change [6] | log2 fold change [7] | log2 fold change [8] | log2 fold change (IRAK-1-4 Inhibitor I) |
| --- | --- | --- | --- | --- | --- | --- | --- | --- | --- | --- |
| DOK1 (UniProt Q99704) | -0.024 | 0.051 | 0.023 | 0.015 | 0.002 | -0.041 | -0.02 | 0.021 | 0.06 | 0.021 |
| CNIH4 (UniProt Q9P003) | 0.049 | -0.139 | -0.06 | 0.129 | -0.071 | -0.022 | -0.162 | 0.01 | -0.131 | -0.078 |
| COG3 (UniProt Q96JB2) | 0.045 | 0.053 | -0.037 | -0.049 | -0.008 | -0.022 | -0.056 | -0.02 | -0.01 | 0.012 |
| DCUN1D4 isoform 3 (UniProt Q92564) | -0.025 | -0.118 | 0.068 | -0.127 | -0.063 | -0.026 | -0.053 | -0.09 | -0.113 | 0.005 |
| CHEK1 (UniProt O14757) | -0.048 | -0.057 | 0 | 0.27 (active) | 0.008 | 0.023 | 0.06 | -0.108 | 0.02 | -0.011 |
| CSNK2A1 (UniProt P68400) | 0.005 | -0.111 | -0.02 | 0.225 | 0.356 (active) | 0.017 | 0.219 | 0.112 | -0.02 | 0 |
| CTNND1 isoform 3 (UniProt O60716) | -0.002 | -0.039 | -0.024 | -0.045 | 0.003 | 0.087 | -0.093 | 0.009 | 0.022 | 0.004 |
| DNAJC3 (UniProt Q13217) | -0.002 | -0.057 | 0.06 | 0.008 | -0.021 | -0.032 | -0.02 | -0.033 | -0.047 | 0.011 |
| DDX39A (UniProt O00148) | 0.023 | -0.095 | -0.045 | -0.001 | -0.003 | 0.008 | -0.026 | -0.02 | 0.009 | 0.014 |
| CLIP1 isoform 1 (UniProt P30622) | -0.025 | -0.026 | 0.019 | -0.005 | -0.018 | 0.005 | 0.002 | 0 | -0.012 | 0.007 |
| CYCS (UniProt P99999) | -0.022 | -0.121 | -0.019 | -0.006 | 0.003 | 0.008 | 0.02 | 0.011 | 0.002 | -0.005 |
| DCP1A (UniProt Q9NPI6) | 0.038 | 0.025 | 0.03 | 0.004 | -0.03 | 0.014 | -0.033 | 0.013 | 0.012 | -0.045 |
| CLUH (UniProt O75153) | -0.011 | 0.018 | -0.006 | 0.051 | 0.21 | -0.013 | -0.014 | -0.009 | -0.005 | -0.007 |
| DCTN1 (UniProt Q14203) | 0.007 | -0.001 | -0.001 | -0.001 | 0.019 | -0.001 | -0.023 | 0 | -0.003 | -0.005 |
| DDX4 (UniProt Q9NQI0) | -0.043 | 0.165 | -0.112 | -0.028 | -0.055 | 0.114 | -0.004 | 0.002 | 0.011 | -0.109 |
| DHRS1 (UniProt Q96LJ7) | 0.024 | 0.898 (active) | -0.017 | -0.008 | -0.036 | 0.654 (active) | 0.05 | -0.052 | 0.105 | -0.051 |
| DNAAF5 (UniProt Q86Y56) | -0.008 | 0.041 | -0.062 | -0.057 | 0.021 | -0.016 | -0.08 | -0.003 | 0.007 | -0.039 |
| CLASP2 isoform 3 (UniProt O75122) | 0.032 | -0.014 | -0.022 | -0.032 | -0.018 | 0 | -0.024 | -0.024 | 0.057 | -0.012 |
| DOCK8 (UniProt Q8NF50) | -0.001 | -0.073 | -0.016 | 0.018 | 0.005 | 0.017 | -0.023 | 0.04 | -0.021 | 0.014 |
| CSNK1E (UniProt P49674) | -0.003 | 0.006 | 0.161 | 0.047 | 0.018 | 0.297 (active) | 0.345 (active) | -0.056 | 0.009 | -0.032 |
| DHCR7 (UniProt Q9UBM7) | -0.051 | 0.081 | -0.153 | -0.016 | 0.033 | -0.024 | -0.019 | -0.058 | 0.075 | 0.007 |
| DPH5 isoform 5 (UniProt Q9H2P9) | 0.008 | -0.028 | -0.025 | 0.066 | -0.017 | 0.074 | 0.046 | -0.027 | 0.027 | 0.009 |
| CNOT2 (UniProt Q9NZN8) | 0.016 | 0.013 | 0.021 | 0.015 | -0.016 | -0.011 | 0.014 | 0.004 | 0.012 | 0.007 |
| CSK (UniProt P41240) | 0.045 | -0.025 | -0.004 | -0.028 | -0.035 | 0.031 | 0.106 | 0.107 | 0.033 | 0.053 |
| DARS (UniProt P14868) | 0.006 | 0.037 | -0.039 | 0.027 | 0.019 | -0.004 | -0.04 | -0.012 | -0.024 | -0.041 |
| CNST (UniProt Q6PJW8) | 0.044 | -0.013 | 0.05 | 0.01 | -0.004 | 0.007 | -0.054 | -0.022 | 0.036 | 0.023 |
| COPZ1 isoform 4 (UniProt P61923) | -0.029 | 0.065 | -0.05 | -0.036 | -0.142 | -0.006 | 0 | -0.08 | -0.028 | -0.015 |
| CUEDC2 (UniProt Q9H467) | -0.011 | 0.044 | 0.032 | 0.035 | -0.02 | 0 | -0.039 | 0.029 | -0.106 | 0.013 |
| CIB1 (UniProt Q99828) | -0.039 | 0.126 | 0.013 | 0.042 | -0.227 | 0.023 | 0.02 | 0.045 | 0.073 | 0.026 |
